PubChem BioAssay AID2615 (Southern Research Specialized Biocontainment Screening …, 2010)
Calls of active or inactive are those of the source. The rule behind the calls is not given here.

Assay: antiviral efficacy and BSC cell toxicity – BSC cells, SV40 T antigen inhibitor project, confirmation (AID 2615)
Conditions: outcome: CPE inhibition; viability: CPE inhibition, viability, at 100 µM, stronger effect = lower value

Compound	outcome	viability [%]
COc1ccc(-n2nnnc2C(Cl)(Cl)c2nnnn2-c2ccc(OC)cc2)cc1	inactive	6.3
CCN(CC)C(=O)c1ccc2nc(N)sc2c1	inactive	87.6
Cc1ccc2c(c1)C1C=CCC1C(C(=O)O)N2 (configuration not stated)	inactive	41.3
Nc1nc2ccc(C(=O)N3CCOCC3)cc2s1	inactive	101
Cc1cc(C)c2c(=O)n(CC(=O)Nc3cccc(Cl)c3C)sc2n1	inactive	2.65
Nc1nc2ccc(C(=O)N3CCCCC3)cc2s1	inactive	103
ClC(Cl)(c1nnnn1-c1ccccc1)c1nnnn1-c1ccccc1		0.34
ClC(Cl)(c1nnnn1-c1ccc(Br)cc1)c1nnnn1-c1ccc(Br)cc1	inactive	-0.31
Nc1nc2ccc(S(=O)(=O)N3CCCCC3)cc2s1	inactive	0.95
